Compound activity (PubChem BioAssay)
An excerpt weighted towards active compounds, which were near 18% of everything screened.
IL1B secr inh: inhibitors of inflammasome signaling (IL-1 beta secretion); THP-1 LPS/ATP IL-1B secretion, AlphaLISA, 16 h; hits give low values; activity change, % at 57.5 µM; hit rate 4.7% among 360,000; in the data active = activity change below about -50%; inconclusive = mostly about -30% to -49%
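THP-1 cells pretreated 1 hr with compounds (up to 57.5 uM final), then stimulated with LPS (250 ng/mL final) plus ATP (1.25 mM final); secreted IL-1B measured by AlphaLISA after 16 hr, decreased signal indicating inhibition.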
Six1-Eya2 inh: Six1/Eya2 interaction inhibition | Q15475+O00167 | AlphaScreen GST-Six1/His-Eya2 binding, biochemical; hits give low values | activity change, % (concentration not given with the values) | hit rate 0.56% among 360,000; in the data active = activity change below about -65%; inconclusive = mostly about -30% to -63%
Target sequence (O00167 whole entry, looked up): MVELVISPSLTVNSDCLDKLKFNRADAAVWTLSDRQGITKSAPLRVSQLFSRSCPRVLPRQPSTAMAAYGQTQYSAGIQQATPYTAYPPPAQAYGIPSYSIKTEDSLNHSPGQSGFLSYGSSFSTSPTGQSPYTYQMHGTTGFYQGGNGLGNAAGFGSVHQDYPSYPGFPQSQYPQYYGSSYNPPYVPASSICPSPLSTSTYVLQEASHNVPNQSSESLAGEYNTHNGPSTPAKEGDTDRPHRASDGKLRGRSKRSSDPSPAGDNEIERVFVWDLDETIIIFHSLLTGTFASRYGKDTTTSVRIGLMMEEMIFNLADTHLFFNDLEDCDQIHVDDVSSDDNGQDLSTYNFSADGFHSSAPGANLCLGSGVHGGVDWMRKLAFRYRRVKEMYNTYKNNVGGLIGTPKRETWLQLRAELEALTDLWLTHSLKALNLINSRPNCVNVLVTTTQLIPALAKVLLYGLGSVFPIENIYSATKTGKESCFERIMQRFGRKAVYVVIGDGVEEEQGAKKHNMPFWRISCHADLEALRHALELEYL
Target sequence (Q15475 whole entry, looked up): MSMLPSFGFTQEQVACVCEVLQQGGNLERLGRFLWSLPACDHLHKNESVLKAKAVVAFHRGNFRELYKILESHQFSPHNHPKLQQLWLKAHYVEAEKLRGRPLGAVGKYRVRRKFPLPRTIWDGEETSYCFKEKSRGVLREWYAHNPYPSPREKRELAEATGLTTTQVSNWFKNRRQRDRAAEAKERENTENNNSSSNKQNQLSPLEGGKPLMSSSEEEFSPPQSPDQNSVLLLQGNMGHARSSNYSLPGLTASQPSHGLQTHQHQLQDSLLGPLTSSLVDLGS
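Six1/Eya2 binding was read as AlphaScreen signal after compounds were pinned into GST-Six1 plus His-tagged Eya2 (5X stock 250/500 nM) in pH 8.0 Tris/NaCl/TCEP buffer, beads added, then incubated 1 h, 37 C, dark.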
CtBP-E1A blk: CtBP/E1A binding inhibition; hit rate 0.49% among 340,000; AlphaScreen GST-E1A/His-CtBP binding, 1536-well; hits give low values; activity change, % (test concentration not listed); in the data active = activity change below about -65%; inconclusive = mostly about -30% to -63%
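GST-E1A and His-tagged CtBP (125 nM each as 5X stock) were preincubated with pin-transferred compound for 2 h at 37 °C in the dark, then glutathione donor and nickel acceptor beads were added for 1 h before AlphaScreen reading.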
DT40 TDP1 no CPT: qHTS for Inhibitors of human tyrosyl-DNA phosphodiesterase 1 (TDP1): qHTS in cells in absence of CPT; DT40 Tdp1-/- hTDP1 cells, no CPT, ATP luminescence, 48 h; Potency, µM (series often up to 46.2 µM), for the others: at the top dose activity change, negative = growth inhibition, most hits filed as inhibitors; hit rate 15% among 420,000; also: potency is read from the fitted curve at half-maximal effect; nearly all actives have a fitted effect of over 55% in size
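Readout: luminescence from CellTiter-Glo after 30 min in the dark at RT. Cells: DT40 Tdp1-/- with stable hTDP1, 400/well. Exposure: compounds alone, ≥48 hr, 37 °C.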
TDP1 cell CPT: DT40-hTDP1 cell growth loss with CPT. chicken DT40 Tdp1-/-;hTDP1 cells + 20 nM CPT, ATP luminescence, 48 h. Potency, µM (series often up to 46.2 µM), for the others: top-dose activity change, negative = growth inhibition, actives largely listed as inhibitors. hit rate 12% among 420,000. AID 686979; also: potency is read from the fitted curve at half-maximal effect; nearly all actives have a fitted effect of over 55% in size
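Cell growth measured by CellTiter-Glo luminescence after a minimum 48 h, 37 C compound exposure with 20 nM CPT in Tdp1-knockout DT40 cells stably expressing hTDP1, seeded 400/well; qHTS titration format.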
TDP1 inh: inhibitors of human tyrosyl-DNA phosphodiesterase TDP1. Q9NUW8. recombinant TDP1, AlphaScreen DNA substrate cleavage. Potency, µM (titrated, usually from 130 µM), without a hit: top-dose activity change, negative = inhibition, usual class: inhibitors. hit rate 0.28% among 350,000. AID 485290; also: potency is read from the fitted curve at half-maximal effect; nearly all actives have a fitted effect of over 40% in size
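Enzyme-compound mixtures sat 15 min at room temperature, followed by a 5 min reaction with 15 nM final substrate and 10 min with AlphaScreen beads. Recombinant human Tdp1 was used at 1 nM final.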
Active calls of the source: *; ? = inconclusive; / = no result shown; [ ] = another dose, or the depositor's remark. Unless noted, calls follow the shape of the dose curve; as a rule, active = well fitted curve in the direction sought with a large enough effect; inconclusive = small, poorly fitted or top-dose-only effect, or another doubt; inactive = no such curve, though single readings can be large; an effect the other way counts as inactive or inconclusive. % is scaled to controls: 0 for no effect and ±100 for the full control effect.

SMILES	IL1B secr inh	Six1-Eya2 inh	CtBP-E1A blk	DT40 TDP1 no CPT	TDP1 cell CPT	TDP1 inh
O=C(O)C1CCN(c2ccc(S(=O)(=O)N3CCOCC3)cc2[N+](=O)[O-])CC1	2	17	3	10%	8%	8%
COc1ccccc1Cn1cccc1C=O	12	15	-15	-2%	10%	-1%
COc1ccc2[nH]c(=O)c(CN(C)C(=O)C3CCCCC3)cc2c1	8	17	2	?	?	1%
Cc1cccc(C(=O)NNc2ncnc3c2cnn3-c2ccc(C)cc2C)c1	/	/	/	?	23µM*	8%
COc1cccc(N2CC(NC(=O)c3ccc(S(=O)(=O)N4CCOCC4)cc3)CC2=O)c1 (configuration not stated)	/	/	/	?	?	3%
CCc1ccc(NC(=O)Cn2c(=O)n(Cc3nc(-c4ccccc4)no3)c(=O)c3cc4c(cc32)OCO4)cc1	/	/	/	-21%	-1%	3%
OCCCNc1c2c(nc3cc(-c4ccc(Cl)cc4)nn13)CCC2	?	-5	-3	?	-30%	6%
CN1C=CC(=O)[C@@H](OC(=O)Nc2ccc(Br)cc2)[C@H]1c1ccccc1Br	-7	5	0	15µM*	?	/
COc1ncnc2c1ncn2CCCN1CCN(c2ncccn2)CC1	27	9	0	-29%	-2%	/
COCCCNC(=O)c1c(N)n(/N=C/c2ccccn2)c2nc3ccccc3nc12	?	-20	-3	10µM*	10µM*	2%
COc1ccccc1C(CNC(=S)NCc1ccccc1)N1CCCC1 (configuration not stated)	-5	-3	-11	?	0%	1%
CC(C)CN(C(=O)CCC1CCCCC1)c1c(N)n(CC(C)C)c(=O)[nH]c1=O	8	2	8	-19%	?	-3%
O=C(Nc1ccc2c(c1)OCO2)c1cc(C2CCCCN2C(=O)c2ccc(Cl)cc2)on1 (configuration not stated)	-1	-17	-18	21µM*	21µM*	/
Cc1c(CC(=O)NCCc2ccccc2F)c(=O)oc2c(C)c3occ(C(C)(C)C)c3cc12	/	/	/	16µM*	13µM*	-2%
CC(=O)Nc1ccc(S(=O)(=O)N(C)c2ccc(OCC(=O)Nc3ccccc3C(C)=O)cc2)cc1	-29	-26	-9	21µM*	18µM*	2%
Cc1ccc(N(CC(=O)NCC(O)c2ccccc2)S(=O)(=O)c2ccc(C)cc2)cc1 (configuration not stated)	-94*	0	-11	-23%	-1%	-1%
Clc1ccc(CN2CCc3nc(Nc4ccc5c(c4)OCCO5)ncc3C2)cc1	/	/	/	13µM*	16µM*	11%
O=C(CSc1nnc(N2CCCC2)n1-c1ccccc1Cl)N1CCN(c2ccccn2)CC1	-14	-7	2	?	?	2%
N#Cc1cn(-c2ccccc2)nc1-c1cc2ccccc2oc1=O	-3	1	2	16µM*	?	-10%
CC1(CCc2ccccc2)NC(=O)N(CC(=O)Nc2c(F)cccc2F)C1=O (configuration not stated)	-9	2	7	21%	-4%	-1%
CCCCCOc1ccc(N2C(=O)C(C)CNC2=S)cc1 (configuration not stated)	/	/	/	/	/	-3%
Cc1ccc(NC(=O)c2cnn3c(C(F)F)cc(-c4ccccc4)nc23)c(C)c1	/	/	/	18µM*	-2%	0%
COc1ccccc1N1CCN(S(=O)(=O)c2c(C)sc3ncn(CC(=O)Nc4ccc(C(C)C)cc4)c(=O)c23)CC1	/	/	/	?	?	0%
Cc1nc(Sc2ccccc2)c(C#N)c(C)c1[N+](=O)[O-]	/	-10	6	16µM*	?	5%
CC(C)C(=O)NCCc1nc(-c2ccccc2)no1	22	3	/	-23%	-3%	/
SMILES	IL1B secr inh	Six1-Eya2 inh	CtBP-E1A blk	DT40 TDP1 no CPT	TDP1 cell CPT	TDP1 inh
COc1ccc(NC(=O)C2CCN(S(=O)(=O)c3cccc4nonc34)CC2)c(OC)c1	-12	3	2	-25%	2%	0%
O=C(C1CCN(S(=O)(=O)c2ccc3c(c2)OCCO3)CC1)N1CCc2ccccc21	-7	-5	-3	21µM*	?	5%
C1=C(c2cc3ccccc3cn2)CCCC1	32	15	16	-16%	?	/
O=C1CCCc2nn(-c3ccccc3)c(-c3ccncc3)c21	0	6	0	16µM*	?	5%
O=C1N[C@H](Cc2ccccc2)COC(=O)[C@H](Cc2ccc(F)cc2)CC/C=C/C[C@@H]1CC(=O)N(CCO)Cc1ccccc1	-55*	3	3	?	10µM*	1%
CN1C(=O)CC2(C)C1=CCc1scnc12 (configuration not stated)	14	9	2	-5%	7%	/
CCOCCC(=O)Nc1ccc2c(c1)c(=O)n(C)n2Cc1cccc(C(F)(F)F)c1	23	0	3	-20%	-18%	/
COc1ccccc1CN(Cc1ccco1)S(=O)(=O)c1ccc(-n2cnnn2)c(OC)c1	-23	-9	8	?	?	5%
Oc1ccc(C[C@@H]2CNCCN2CCc2cccc3ccccc23)cc1	?	1	/	21µM*	15µM*	-5%
Cc1ccc(C(=O)N/N=C\c2ccc([N+](=O)[O-])s2)cn1	-5	2	-1	12µM*	10µM*	3%
Cc1ccnc(N2CCC(C(=O)NNC(=O)c3ccncc3)CC2)n1	4	6	/	13%	8%	0%
C/C(Cl)=C\Cn1c(O)c(N=NC(N)=S)c2ccccc21	-5	-26	-15	3.7µM*	4.1µM*	15%
O=C1NCCN1CCNc1nc(NCC2CC2)nc2cc(-c3ccccc3)sc12	/	2	-14	21µM*	?	/
CC(C)Cc1ccc(CN2CCCC(NC(=O)c3ccnn3C)C2)cc1 (configuration not stated)	-23	-2	6	23µM*	18µM*	2%
Cc1nc(CCNC(=O)CC2C(=O)NCCN2Cc2ccoc2)nc2c1CCCC2 (configuration not stated)	28	3	-8	6%	2%	/
Cc1ccc(C(=O)NNC(=O)c2cc(C)nc3ccccc23)cc1	-7	-4	4	-4%	3%	1%
Cc1onc(-c2ccccc2Cl)c1C(=O)O/N=C(\N)c1cccc([N+](=O)[O-])c1	-62*	-14	1	23µM*	23µM*	/
